Out of some 330,000 compounds screened, about 940 (0.28%) were called active. What follows is part of a selection rich in actives, with near analogues and random picks from the rest. Unmarked numbers belong to inactive results. Rule as the data show it: active = inhibition above about 12%; inactive = the rest.
Test: reduced growth of AddAB-expressing E. coli cells – absorbance, AddAB inhibitor project, primary screen (AID 435030);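 also: 0% = vehicle wells of infected cells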
Conditions: E. coli expressing H. pylori AddAB, at 11.9 µM, hits give high values

Structure (SMILES) | inhibition
Cc1csc(NC(=O)C2CCCN2C(=O)OCC(C)C)n1 (stereo not given) | 0.97%
O=C(NCC1CCCO1)/C(=C/c1ccc(Cl)cc1)NC(=O)c1ccccc1 (stereo not given) | 3.87%
CC(C)(C)CC(=O)Nc1nnc(SCC(=O)NCc2cccs2)s1 | 1.97%
O=C(Cc1c(F)cccc1Cl)Nc1ncc([N+](=O)[O-])s1 | 5.83%
CCn1c(=S)sc2c(=O)n(CC(=O)Nc3ccc(OC)cc3)c(C)nc21 | 0.15%
C=C1CCN([C@H](C(=O)NCc2cc(OC)c(OC)c(OC)c2)C(C)C)S(=O)(=O)c2ccccc21 | 0.6%
O=C(Oc1ccc([N+](=O)[O-])cc1)c1ccc2ccccc2n1 | 0.94%
CSC(=S)N/N=C/c1c[nH]c2ccccc12 | 14.4% (active)
O=C(c1nnc(-c2ccc(Cl)cc2)o1)C1CCCC1 | 0.77%
COC(=O)N/N=C/c1ccc(-c2ccc(Cl)c(Cl)c2)o1 | 1.71%
CC(C)C[C@H]1CN=C(Nc2ccccc2)N1CC1CCCCC1 | 2.92%
COc1ccc2cc(CCl)c(Cl)nc2c1 | -0.08%
Nc1nonc1-n1nnc(C(=O)N/N=C/c2ccccc2O)c1CN1CCCC1 | 4.54%
COc1ccccc1CNC(=O)Cn1c(=O)oc2cc(Cl)ccc21 | 4.32%
CCn1cc(C(=O)NCCO)c(=O)c2cc(F)c(N3CCN(C)CC3)cc21 | 98.8% (active)
C=CCNC(=O)c1cc(-c2ccccc2O)on1 | 96.1% (active)
O=C(Cc1ncc(C(F)(F)F)cc1Cl)Nc1cccc(Br)c1 | 0.17%
O=C(Cn1c(=O)sc2ccccc21)Nc1nc2c(s1)CCCC2 | 12.5% (active)
NC(=O)COC(=O)c1sc2cc(F)ccc2c1Cl | 1.69%
Cc1ccc(-c2nnc(CN3CCN(C)CC3)o2)cc1 | -0.67%
COc1cccc(C(=O)N2CCC(n3nccc3NC(=O)C3CCOC3)CC2)c1 (stereo not given) | 0.08%
Cc1c(C=O)c2ccccc2n1CC(=O)O | -5.83%
CC(C)(C)SCCSC1=CC(=O)CC(c2ccccc2)C1 (stereo not given) | 0.25%
COc1ccccc1NC(=S)N1CCN(c2ccc(F)cc2)CC1 | -2.49%
Cc1cc(S(=O)(=O)c2cc3ccc(O)c(C)c3oc2=O)ccc1F | 0.08%
